This is part of a sample that, as a whole, favours compounds with a hit. Of some 83,000 tested, about 20% had one in any assay.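 For each line, cells grew in 96-well plates with the test compound present at a single concentration for 48 hours.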 The source made the active and inactive calls. The calls were made as follows: active = growth percent below 10; inactive = the rest.
tested on: MDA-MB-468 breast; experiment: NCI-60 one-dose screen, 48 h (100 = growth as untreated, 0 = no growth, -100 = all killed); conditions: 10 µM unless noted

Row | SMILES | growth
1 | Cn1nc(C(F)(F)F)c(-c2ccc(Cl)c(C(F)(F)F)c2)c1-c1ccc(OCc2ccc(Cl)cc2)cc1O | -18.7% (active)
2 | COc1ccc(/C=C2\c3cc(OC)c(OC)c(OC)c3CC[C@@H]2O)cc1F | 13.5% (inactive)
3 | Clc1ccc(-c2nc(-c3c[nH]c4ncccc34)cs2)cc1 | 80.2% [100 µM] (inactive)
4 | O=C1/C(=C/c2ccc(Cl)cc2)N=C(c2ccccc2)N1CCc1cccs1 | 72.4% (inactive)
5 | COc1cc(NC(C)CCCNC(=O)CCC(=O)NCCCNCCCCCCCCNCCCNC(=O)CCC(=O)NCCCC(C)Nc2cc(OC)cc3cccnc23)c2ncccc2c1 (centres undefined) | 16.8% (inactive)
6 | CCSC(SCC)c1ccc(Cl)cc1 | 118% (inactive)
7 | N/C(=N\C(N)=N\c1nc2ccccc2s1)c1ccc2ccccc2c1 | 109% (inactive)
8 | COc1cccc2c1C(=O)c1c(O)c3c(c(O)c1C2=O)C[C@@](O)(/C(C)=N/NC(=O)c1ccc(Cl)cc1)C[C@@H]3OC1CC(N)C(O)C(C)O1 (some centres undefined) | -65.1% (active)
9 | C=C1CC/C=C(\C)C(=O)C[C@@H]2[C@@H]1CC2(C)C | 79.1% (inactive)
10 | NC(=O)CSc1oc(-c2ccccc2)nc1S(=O)(=O)c1ccc(Br)cc1 | 73.9% (inactive)
11 | Nc1ccc(F)c(Cl)c1F | 92.5% (inactive)
12 | C=C1C(=O)O[C@H]2[C@H]1CC/C(COC(=O)NCc1ccccc1OC)=C\CC[C@@]1(C)O[C@@H]21 | 42.2% (inactive)
13 | O=C1CCCCN1CCCCC#Cc1cccc(C#Cc2cccnc2)c1 | 73.8% (inactive)
14 | Oc1cc(O)c2c(c1)O[C@H](c1ccc(O)c(O)c1)[C@@H](O)C2 | 115% (inactive)
15 | CCn1c(SCC(=O)c2ccc(Br)cc2)nnc1-c1cc2c([nH]c3ccccc32)c(-c2cccc(O)c2)n1 | 83.9% (inactive)
16 | O=S1(=O)CCC(N(/N=C/c2ccco2)c2ccccc2)C1 (centres undefined) | 108% (inactive)
17 | O=C(Nc1cc(Nc2ncccc2-c2ncnc3nc[nH]c23)ccc1F)c1cc(C(F)(F)F)cc(C(F)(F)F)c1 | -24.9% (active)
18 | CNC(=O)c1c(I)c(NC(C)=O)c(I)c(C(=O)O)c1I | 102% (inactive)
19 | N#Cc1nnn(-c2ccc(S(N)(=O)=O)cc2)c1NC(=O)CCl | 98.7% (inactive)
20 | O=C(N/N=C(\CS(=O)(=O)c1ccccc1)c1cc2cc(Br)ccc2oc1=O)c1ccccc1 | 109% (inactive)
21 | CC(=O)NCCSC(=O)C(=O)SCCNC(C)=O | 103% (inactive)
22 | Cc1ccc2nc(NC(=O)CSC(=S)N3CCN(C)CC3)sc2c1 | 116% (inactive)
23 | O=C1NC(=Nc2ccc(O)cc2)S/C1=C\c1cccc(Cl)c1 | 44.5% (inactive)
24 | O=C1/C(=C/c2ccc(F)cc2)CN(C(=O)CCN2CCC(=NO)CC2)C/C1=C\c1ccc(F)cc1 | -41.6% (active)
